# A selection: hits, their analogues and other compounds. The true share with any hit is near 4.1%.
# PolyA inhibitor: inhibitors of polyadenylation in S. cerevisiae; S. cerevisiae SKY197-pL101 polyadenylation reporter, beta-gal luminescence; efflux-impaired pdr1/pdr3 knockout yeast; score 100 = 6 SD above DMSO; activity score, % at 12 µM; hit rate 0.02% among 300,000;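 active means lowest replicate activity score at least 50, where 100 means six control SD above control mean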;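 further: yeast exposed to compound for 9 h at 30 °C; higher score means more reporter readthrough which indicates perturbed polyadenylation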
# ssDAF12 agonist: S. stercoralis DAF-12 activation, primary screen; HEK293 ssDAF-12/GRIP1 lit1-tk-luc reporter, luminescence; % of 3 µM dafachronic acid response; activation, % at 6.8 µM; hit rate 1% among 370,000;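 active means activation above the mean over all tested compounds plus 3 SD, cut at about 0.9% in these data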;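 further: 0% = DMSO-only wells and 100% = 3 µM delta7-dafachronic acid wells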
# hgDAF12 agonist: agonists of H. glycines DAF-12 nuclear receptor; activation, % at 6.8 µM; HEK293 GAL4-hgDAF12 UAS-luciferase reporter, agonist luminescence; normalized to butyrate control; hit rate 1.8% among 370,000; AID 687014;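 active means activation above a cutoff set at the mean of all screened compounds plus 3 SD, cut at about 10% in these data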;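 further: 0% = DMSO wells and 100% = sodium butyrate wells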
# DAX1 inh-1: DAX1 (NR0B1) inhibition, primary screen; HEK293T StAR-luciferase reporter, SF-1/DAX-1 repression relief; inhibition, % at 6.8 µM; hit rate 1.1% among 370,000; AID 652010;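 active means inhibition above the mean over all tested compounds plus 3 SD, cut at about 3.6% in these data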;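 further: 0% = DAX-1 cells with DMSO and 100% = cells lacking DAX-1 with DMSO; higher inhibition means more luminescence from relief of DAX-1 repression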
# hcDAF-12 act: activators of H. contortus DAF-12 nuclear receptor | hit rate 1.4% among 370,000 | HEK293 hcDAF-12 lit1-tk-luc reporter, luminescence; 0% DMSO, 100% Δ7-dafachronic acid | activation, % at 6.8 µM | AID 652067;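 active means activation above the mean of all tested compounds plus 3 SD, cut at about 5.5% in these data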;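 further: 100% = response to 3 µM Δ7-dafachronic acid high control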
# DAX1 inh-2: inhibitors of human orphan nuclear receptor DAX1 (NR0B1). inhibition, % at 6.75 µM. hit rate 0.99% among 340,000. HEK293 Gal4-DAX1 luciferase reporter, luminescence. P51843;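 active means inhibition above the mean over all tested compounds plus 3 SD, cut at about 4.2% in these data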;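 further: 0% = DAX1-transfected cells with DMSO and 100% = empty-vector control cells with DMSO; inhibition shows as a rise in luminescence from relieved DAX1 repression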
# DAX1 conf: NR0B1 (human) inhibition, confirmation | HEK293T StAR-promoter luciferase reporter, SF-1/DAX-1 repression | shares compounds with DAX1 inh-1 | hit rate 87% among 2,400 | inhibition, % at 6.8 µM | AID 652134;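 active means inhibition above the average of every tested compound plus 3 SD, cut at about 3.8% in these data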;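 further: 0% = DAX-1 cells with DMSO and 100% = no DAX-1 control cells with DMSO; active compounds raise luminescence by relieving repression of the StAR reporter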
# Target sequence (P51843 whole entry, looked up): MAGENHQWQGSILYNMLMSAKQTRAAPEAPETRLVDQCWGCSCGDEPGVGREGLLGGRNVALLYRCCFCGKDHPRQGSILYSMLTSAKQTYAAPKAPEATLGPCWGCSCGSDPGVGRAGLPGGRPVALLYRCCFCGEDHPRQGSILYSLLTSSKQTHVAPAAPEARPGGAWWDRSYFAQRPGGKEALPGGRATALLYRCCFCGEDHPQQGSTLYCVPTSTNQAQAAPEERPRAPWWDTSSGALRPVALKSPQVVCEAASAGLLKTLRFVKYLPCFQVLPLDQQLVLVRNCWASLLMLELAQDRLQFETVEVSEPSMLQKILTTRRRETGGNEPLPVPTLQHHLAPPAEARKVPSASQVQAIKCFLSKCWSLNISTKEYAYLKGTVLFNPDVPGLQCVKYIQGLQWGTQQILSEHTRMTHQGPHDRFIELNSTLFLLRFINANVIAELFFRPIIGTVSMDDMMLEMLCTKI
# SF1 AF2mut Luc: counter-screen for DAX1 inhibitors: nonselective inhibitors with SF-1 AF2 mutant. shares compounds with DAX1 inh-1. HEK293 StAR-luciferase, luminescence. inhibition, % at 6.8 µM. hit rate 78% among 2,400;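 active means inhibition above the mean of all tested compounds plus 3 SD, cut at about 3% in these data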;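 further: 0% = DAX-1 transfected cells with DMSO and 100% = cells without DAX-1 with DMSO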
# * = called active by the depositor; · = no result shown.
SMILES,PolyA inhibitor,ssDAF12 agonist,hgDAF12 agonist,DAX1 inh-1,hcDAF-12 act,DAX1 inh-2,DAX1 conf,SF1 AF2mut Luc
O=C(Nc1ncc([N+](=O)[O-])s1)c1ccco1,-4,1,8,6.5*,4,1,5.7*,6.2*
Cc1c(C=O)c(Cl)n(C)c(=O)c1C#N,10,-1,1,1,2,1,·,·
O=c1cc(-c2ccccc2)oc2cc(O)c(O)c(O)c12,·,-1,10,5.5*,4,2,9.6*,5.1*
Cc1ccc2nc(-c3cccc(Br)c3)c(Cc3ccccc3C(F)(F)F)n2c1,·,0,7,5.1*,0,·,4.0*,4.2*
Cc1ccsc1C(=O)OCC(=O)N(C)C1CCCCC1,·,0,12*,10*,5.9*,1,11*,6.3*
O=c1[nH]c(=O)n([C@H]2C[C@H](O)[C@@H](CO)O2)cc1I,·,0,10,5.6*,1,0,14*,6.1*
COc1cc2c(c(OC)c1OC)-c1ccc(OC)c(=O)cc1C(NC(=O)c1ccccc1)CC2 (stereo not given),·,-1,-5,4.7*,1,1,16*,-6
C=CC(C)N1C(=O)S/C(=C\c2ccc(N3CCOCC3)cc2C)C1=O (stereo not given),-4,-1,7,1,1,2,·,·
O=C(O)c1ccc(COc2ccccc2/C=C2/NC(=O)N(c3cccc(Cl)c3)C2=O)cc1,4,0,-1,0,-3,0,·,·
COc1cc2ccccc2cc1C(=O)Nc1ccc(C)cn1,-4,0,11*,5.5*,5.7*,1,13*,6.8*
Nc1[nH]c(C(=O)c2ccccc2)c(-c2ccccn2)c1C(=O)c1c[nH]c2ccc(Br)cc12,·,-1,1,·,0,·,·,·
CN(C)S(=O)(=O)c1cccc(NC(=O)c2cc(=O)[nH]c3ccccc23)c1,12,-2,2,0,1,0,·,·
Cc1nc(-c2cccc(NC(=O)c3ccco3)c2)cs1,-28,-1,3,4.7*,-2,0,2,0
CC(C)(C)OC(=O)N1CCC(C(=O)Nc2ccc3c(c2)CCC3)CC1,·,0,12*,4.7*,2,1,4.7*,3
Cc1cccc(-c2cc3nc4c(c(NCc5ccco5)n3n2)CCCC4)c1,-3,0,12*,5.0*,0,2,5.4*,3.1*
O=C(NC1=N[C@@]2(C=C3CCCCC3n3c(=O)n(-c4ccccc4)c(=O)n32)[C@H](Cc2ccccc2)N1Cc1ccccc1)c1ccccc1 (stereo not given in full),·,-1,-2,0,-2,·,·,·
O=C(NNc1nc2ccccc2s1)C1CC1,5,1,1,0,3,0,·,·
CCOc1ccc2nc(CN3CCN(Cc4ccccc4OCC)C(CCO)C3)ccc2c1 (stereo not given),8,-2,-5,-1,-4,-3,·,·
Cc1ccc2nc(-c3ccccn3)c(N)n2c1,·,1,11*,5.4*,5,·,15*,6.8*
CCS(=O)(=O)NCc1cn2c(C)csc2n1,-2,0,1,-1,3,0,·,·
C[C@H]1CN([C@@H](C)CO)C(=O)CCCn2cc(nn2)CO[C@@H]1CN(C)C(=O)Nc1cccc(F)c1,·,-1,-2,0,0,0,·,·
Cc1ccn2cc(-c3ccc(NC(=O)c4ccco4)cc3)nc2c1,-8,0,11*,5.0*,2,0,11*,8.6*
CC(=O)N1CCN(c2ccc(NC(=O)c3ccc(C)cc3)cc2)CC1,4,-1,0,0,-2,0,·,·
O=C(O)c1cccc(Nc2nc3ccccc3nc2NS(=O)(=O)c2ccc(F)cc2)c1,·,0,2,6.6*,0,-1,3,3.9*
O=C(Nc1ccc(Br)cc1)OC1CC2CC1[C@H]1CCCCN1C2 (stereo not given in full),·,0,-2,0,0,·,·,·

# Bioassay records from PubChem.
